This note sets out measurements from the supplement of paper PMC8726507.

SMILES strings stand for the structures. Values without a mark were called inactive.

The assay concerns Plasmodium falciparum NF54-HGL (transmission to Anopheles stephensi). Description: percentage of barcode signal found in uninfected mosquitoes (transmission-blocking activity); higher = stronger blocking of transmission to mosquito, active = 80 or more. The settings on record: 20 µM; gametocyte preincubation time 24 h; readout time post-feed 8 days. As to the method: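 The mixture was fed to Anopheles stephensi in 96-well plates as blood meals tagged with DNA-barcoded Asaia bacteria. Eight days later, mosquitoes were classed infected or uninfected by luminescence (mean + 5 SD of unfed controls). Barcodes were quantified by Luminex MagPlex-TAG in the pooled uninfected and infected Asaia cultures, background-corrected, and the score is % of barcode signal in uninfected mosquitoes = 100*Iu/(Iu+Ii).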
As for `Cc1cc(C)c2cc(C(=O)NC3CCCCCCC3)[nH]c2c1`, the “percentage of barcode signal found in uninfected mosquitoes” value (shortened to “percentage of barcode signal found”) is 0.265%.

As to `COc1cc(NC(=O)Cc2nn(C)c(=O)c3ccccc23)ccc1Cl`, the “percentage of barcode signal found” value is 9.49%. On to `COc1ccc(CCN2CCC(NCc3cccc(N(C)C)c3)CC2)cc1`, for which the “percentage of barcode signal found” value was 94.9% (active). Next, `CC1(C)Cc2c(c(N3CCOCC3)nc3snc(Br)c23)CO1`: 97% (active); `COc1cccc(NC(=O)c2c(NC(=O)c3cccnc3)sc3c2CCC3)c1`: 34.2%; `COc1ccc2nc(C)cc(OCC(=O)NCc3ccccc3)c2c1`: 2.14%.

As for `O=C([C@@H](c1ccc(Cl)cc1)c1cccnc1)N1CCN(c2ccc(C(F)(F)F)cc2)CC1`, the “percentage of barcode signal found” value is -0.981%. `c1ccc(Oc2ccc(-c3cncc(-c4ccc5[nH]ccc5c4)n3)cc2)cc1`: the “percentage of barcode signal found” value is 29%. Take `O=C(NCCc1ccn(-c2ccccc2)n1)C1CCCCC1`: the “percentage of barcode signal found” value is 3.62%. For `c1ccc(C[C@@H]2CN(c3nccc(Oc4ccc(-n5ccnc5)cc4)n3)CCN2)cc1` the value was 35.3%; for `CC1(COc2ccc(N3CCC(Oc4ccc(OC(F)(F)F)cc4)CC3)cc2)Cn2cc([N+](=O)[O-])nc2O1` (stereo unspecified), 39.6%; for `CC(C)(C(=O)Nc1ccc(F)cc1)n1cc(-c2ccccc2F)cn1`, 0.429%. For the compound `Nc1ccc(C(=O)Nc2ccc(-c3nc4ccccc4o3)cc2)cc1`, the “percentage of barcode signal found” value is -0.842%. Turning to `CCCc1ccc(S(=O)(=O)Nc2ccc(CN3CCN(CC4CC4)CC3)cc2)cc1`, the “percentage of barcode signal found” value is 9.2%. For the compound `CCNC(=O)C(C)Nc1nc(-c2cccnc2)nc2sc(C)c(C)c12` (stereo unspecified), the “percentage of barcode signal found” value was 11.5%. For `CCC(NC(=O)c1ccccc1NC(=O)c1ccc(C)cc1)C(=O)OC` (stereo unspecified) the value was 95.2% (active); for `Cc1ccc(NC(=O)c2cc(S(=O)(=O)NC(C)(C)C)ccc2C)nc1`, 20.2%. Take `O=C(Nc1c(O)cccc1-c1nc2c(C(=O)O)cccc2o1)c1cc(-c2ccccc2)on1`: the “percentage of barcode signal found” value was 20.8%. For `COc1cc(CN2CCC3(C=Cc4ccccc43)CC2)cc2c1OCO2` the value was 0.609%. Take `CC(C)C(Oc1cccc2ccccc12)C(=O)O` (stereo unspecified): the “percentage of barcode signal found” value was 20%. For `CC(C)NCC(=O)Nc1cccc(C(=O)Nc2cccc(C(F)(F)F)c2)c1` the value was 54%.
